Here are results for 20 molecules from PubChem BioAssay (NCATS).

Values joined by “and” are separate entries in the source; they are usually repeats but may differ in a detail not shown here. Identical values can stand only once. Results filed as inconclusive are left out. Active and inactive are the calls of the source. Calls follow the shape of the dose curve; as a rule, active = well fitted curve in the direction sought with a large enough effect; inconclusive = small, poorly fitted or top-dose-only effect, or another doubt; inactive = no such curve, though single readings can be large or run the other way.
% is scaled to controls: 0 for no effect and ±100 for the full control effect; potency is read from the fitted curve at half-maximal effect.

The assay in a line: qHTS Assay for Identifying Gametocytocidal Compounds (AID 743244).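 As to max response: actives lower the fluorescent signal which means gametocytes are killed.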 The conditions noted are these: P. falciparum 3D7 stage III-V gametocytes, alamarBlue, 72 h; max response: hits give low values. Summed up:
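A resazurin-based viability read-out was applied to mature P. falciparum gametocytes: 72 h compound treatment, then 24 h dye incubation, with falling fluorescence signalling gametocytocidal effect.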
In general terms: Quantitative high-throughput screening tests each substance at several concentrations.
With `O=c1[nH]c(-c2ccc(C(F)(F)F)cc2)nc2c1CSCC2`, the max response was 12% (inactive).
Turning to `COc1ccc(C2=N[C@H](c3ccc(Cl)cc3)[C@H](c3ccc(Cl)cc3)N2C(=O)N2CCNC(=O)C2)c(OC(C)C)c1`, the max response is 18.2% (inactive).
Take `CCOc1ccn(-c2ccc(F)cc2)c(=O)c1C(=O)Nc1ccc(Oc2ccnc(N)c2Cl)c(F)c1`: the max response is 18.8% (inactive).
Take `COCC(=O)NCC=Cc1ccc2ncnc(Nc3ccc(Oc4ccc(C)nc4)c(C)c3)c2c1`: the max response was -4.65% (inactive).
Same read-out and setting: under `CCCc1nn(C)c2c(=O)[nH]c(-c3cc(S(=O)(=O)N4CCN(C)CC4)ccc3OCC)nc12` stands 18.4% (inactive).
As to `CN([C@@H](Cc1ccc(OS(=O)(=O)c2cccc3cnccc23)cc1)C(=O)N1CCN(c2ccccc2)CC1)S(=O)(=O)c1cccc2cnccc12`, the Potency was 18.7 µM (active).
For `Cc1cc(SCc2sc(-c3ccc(C(F)(F)F)cc3)nc2C)ccc1OCC(=O)O`, the max response was 25.7% (inactive).
As to `Cc1ccc2c(c1)C(=O)[C@@]1(O)CCN(c3ccccc3)C1=N2`, the max response is -1.35% (inactive).
On to `COc1ccc(COc2cc3oc(=O)c4cc(C(C)O)ccc4c3cc2OC)cc1` (stereo not given), for which the max response was 29.9% (inactive).
`COc1ccc2c3n(c(=NC(=O)c4cccnc4)nc2c1OC)CCN3`: the max response is -25% (inactive).
Consider `N#CC[C@H](C1CCCC1)n1cc(-c2ncnc3[nH]ccc23)cn1`, for which the max response was 2.34% (inactive).
As for `CC1(C)SCCN(S(=O)(=O)c2ccc(OCC#CCO)cc2)[C@@H]1C(=O)NO`, the max response was 1.92% (inactive).
In the case of `O=C1CCCC2=C1C(c1[nH]ncc1Cl)N=C(Nc1nc3ccccc3o1)N2` (stereo not given), the max response is 6.89% (inactive).
For `CC1(C)Cc2c(-c3ccccc3)c(-c3ccc(Cl)cc3)c(CC(=O)O)n2C1`, the max response is 1.94% (inactive).
`O=C1[C@H](Cc2ccc(O)cc2)N2C(=O)CCN(C(=O)NCc3ccccc3)[C@H]2CN1Cc1cccc2ccccc12`: the max response was -13% (inactive).
Turning to `OC[C@H](Cc1ccccc1)Nc1nc(Oc2ccc3c(c2)CCC3)nc2c1ncn2Cc1ccc(-c2ccccc2)cc1`, the max response is -2.93% (inactive).
On to `CCc1ccc(CCOc2ccc(CC3SC(=O)NC3=O)cc2)nc1` (stereo not given), for which the max response was 40% (inactive) and -8.95% (inactive).
Same read-out and setting: under `CNC(=O)c1ccc(N2C(=S)N(c3ccc(C#N)c(C(F)(F)F)c3)C(=O)C2(C)C)cc1F` stands 12% (inactive); under `CN(C)C(=O)c1ccc(S(=O)(=O)c2ccc(NC(=O)[C@@](C)(O)C(F)(F)F)c(Cl)c2)cc1`, 2.79% (inactive); under `O=S(=O)(N=Cc1c(O)ccc2ccccc12)c1cccs1`, -5.04% (inactive).
